Test results published in PubChem BioAssay (NCATS).
Where “and” joins values, the source holds several entries; their conditions need not be identical. Equal entries are not always repeated. Inconclusive results are not listed. Where a call stands in place of a potency, no number is given. Unmarked numbers belong to inactive results. Calls of active or inactive are those of the source. The call rests on the fitted dose curve; in most records, active means well fitted curve in the direction sought with a large enough effect; inconclusive means small, poorly fitted or top-dose-only effect, or another doubt; inactive means no such curve, though single readings can be large; an effect the other way counts as inactive or inconclusive.

Target: Lysine-specific demethylase 5B (Homo sapiens) (UniProt Q9UGL1)
Sequence (Q9UGL1 whole entry, looked up): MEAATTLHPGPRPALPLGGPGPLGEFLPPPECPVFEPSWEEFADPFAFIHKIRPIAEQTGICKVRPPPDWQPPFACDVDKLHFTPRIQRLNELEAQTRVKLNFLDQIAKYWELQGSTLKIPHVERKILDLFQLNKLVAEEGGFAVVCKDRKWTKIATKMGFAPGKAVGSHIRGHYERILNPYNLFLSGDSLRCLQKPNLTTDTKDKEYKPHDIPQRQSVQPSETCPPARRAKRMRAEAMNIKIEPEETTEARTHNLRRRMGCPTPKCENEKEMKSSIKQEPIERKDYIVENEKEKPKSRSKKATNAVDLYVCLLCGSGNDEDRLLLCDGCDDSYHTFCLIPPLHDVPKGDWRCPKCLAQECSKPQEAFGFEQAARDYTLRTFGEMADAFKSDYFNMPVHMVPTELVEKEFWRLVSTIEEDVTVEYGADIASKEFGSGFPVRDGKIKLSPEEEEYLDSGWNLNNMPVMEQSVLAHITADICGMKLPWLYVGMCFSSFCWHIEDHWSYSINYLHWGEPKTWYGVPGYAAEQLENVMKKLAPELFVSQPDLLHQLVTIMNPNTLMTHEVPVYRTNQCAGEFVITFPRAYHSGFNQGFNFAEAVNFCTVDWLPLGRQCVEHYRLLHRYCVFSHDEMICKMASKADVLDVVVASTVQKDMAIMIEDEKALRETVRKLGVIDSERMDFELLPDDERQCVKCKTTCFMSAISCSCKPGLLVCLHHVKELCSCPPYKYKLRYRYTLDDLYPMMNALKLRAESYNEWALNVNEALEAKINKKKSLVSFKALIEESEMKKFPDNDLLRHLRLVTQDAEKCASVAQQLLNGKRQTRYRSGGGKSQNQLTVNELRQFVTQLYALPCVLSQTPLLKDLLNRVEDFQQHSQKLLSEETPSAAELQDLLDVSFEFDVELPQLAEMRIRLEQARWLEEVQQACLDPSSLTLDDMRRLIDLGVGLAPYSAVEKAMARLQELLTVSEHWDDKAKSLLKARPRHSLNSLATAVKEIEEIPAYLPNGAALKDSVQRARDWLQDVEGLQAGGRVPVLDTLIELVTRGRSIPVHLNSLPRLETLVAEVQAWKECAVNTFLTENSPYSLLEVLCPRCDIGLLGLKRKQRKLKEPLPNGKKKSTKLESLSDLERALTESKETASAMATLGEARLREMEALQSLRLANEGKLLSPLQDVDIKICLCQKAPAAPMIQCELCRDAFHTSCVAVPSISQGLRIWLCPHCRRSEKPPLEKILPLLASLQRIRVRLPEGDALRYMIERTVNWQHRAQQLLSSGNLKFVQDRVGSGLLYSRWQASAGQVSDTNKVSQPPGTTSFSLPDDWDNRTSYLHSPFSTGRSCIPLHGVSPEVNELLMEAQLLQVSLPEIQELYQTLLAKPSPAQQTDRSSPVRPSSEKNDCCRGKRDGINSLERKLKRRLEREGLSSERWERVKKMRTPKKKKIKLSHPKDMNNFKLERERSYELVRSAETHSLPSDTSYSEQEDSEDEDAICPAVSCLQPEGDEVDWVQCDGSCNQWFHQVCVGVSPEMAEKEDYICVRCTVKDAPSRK
Assay: Optimization screen for KDM5B Histone Demethylases FDH coupled qHTS against the LOPAC library (AID 1347166)
Details: KDM5B demethylation, FDH-coupled NADH fluorescence (FDH is formaldehyde dehydrogenase); at 57.5 µM (top of the series)
Method in brief: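 KDM5BDeltaAP (200nM final) preincubated 10 min with compound, then 12.5uM H3K4Me3, 25uM a-ketoglutarate, ascorbate, Fe(II), NAD+ and FDH added; 50mM HEPES pH 7.5, 0.01% Tween-20. NADH fluorescence (340/450 nm) change over 30 min, room temperature.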

SMILES	activity, negative = inhibition
Nc1nc(N)c2nc(CNc3ccc(C(=O)NC(CCC(=O)O)C(=O)O)cc3)cnc2n1 (stereo not drawn)	-994% (active)
CC1CC2C3CCC4=CC(=O)C=C[C@]4(C)[C@@]3(F)[C@@H](O)C[C@]2(C)[C@@]1(O)C(=O)CO (stereo partly drawn)	-6.72%
CC(C)NCC(O)c1ccc(NS(C)(=O)=O)cc1 (stereo not drawn)	-4.54%

System: not listed separately
Assay: Vero cells viability qHTS for Zika virus inhibitors (AID 1347167); further: potency means the concentration at half of the fitted maximal effect
Details: cytotoxicity counter-screen (Zika); series mostly up to 45.9 µM
Method in brief: (§1)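 Compounds were tested in concentration series on cells grown in DMEM containing 4% FBS. After 24 to 48 hours, cellular ATP was measured by luminescence with CellTiter Glo.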

SMILES	Potency
Nc1nc(N)c2nc(CNc3ccc(C(=O)NC(CCC(=O)O)C(=O)O)cc3)cnc2n1 (stereo not drawn)	inactive
COc1cc(NCc2ccc3nc(N)nc(N)c3c2C)cc(OC)c1OC	inactive
Nc1nc(=S)c2[nH]cnc2[nH]1	inactive
COC(=O)Nc1nc2ccc(C(=O)c3ccccc3)cc2[nH]1	inactive
CNC(=O)c1cc(Oc2ccc(NC(=O)Nc3ccc(Cl)c(C(F)(F)F)c3)cc2)ccn1	7.58 µM (active)

System: not listed separately
Assay: HepG2 cells viability qHTS for Zika virus inhibitors (AID 1347168); further: potency means the concentration at half of the fitted maximal effect
Details: Zika counter-screen; series mostly up to 45.9 µM
Method in brief: as §1

SMILES	Potency
Nc1nc(N)c2nc(CNc3ccc(C(=O)NC(CCC(=O)O)C(=O)O)cc3)cnc2n1 (stereo not drawn)	inactive
Nc1nc(=S)c2[nH]cnc2[nH]1	inactive
COC(=O)Nc1nc2ccc(C(=O)c3ccccc3)cc2[nH]1	inactive
CNC(=O)c1cc(Oc2ccc(NC(=O)Nc3ccc(Cl)c(C(F)(F)F)c3)cc2)ccn1	33.9 µM (active)

System: not listed separately
Assay: Tertiary RLuc qRT-PCR qHTS assay for Zika virus inhibitors (AID 1347169); further: nearly all actives have a fitted effect of over 55% in size; further: potency means the concentration at half of the fitted maximal effect; on activity change, negative = inhibition: top concentration of the series differs between compounds
Details: infected Vero cells, reporter luminescence, 48-72 h; series mostly up to 45.9 µM
Method in brief: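 Vero cells (1,000/well) infected with recombinant ZIKV-RLuc (Cambodian) at MOI 1-2 after compound addition, 48-72 hrs at 37 degrees C. Live-cell Renilla luciferase substrate added; luminescence read after 1-1.5 hrs.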

SMILES	Potency	activity change, negative = inhibition
Nc1nc(N)c2nc(CNc3ccc(C(=O)NC(CCC(=O)O)C(=O)O)cc3)cnc2n1 (stereo not drawn)	inactive	
COc1ccc(-c2ccc3cc(C(=O)O)ccc3c2)cc1C12CC3CC(CC(C3)C1)C2		-1.33% [at 5.25 µM]
Nc1nc(=S)c2[nH]cnc2[nH]1	4.15 µM (active) and 3.3 µM (active)	
COC(=O)Nc1nc2ccc(C(=O)c3ccccc3)cc2[nH]1	829 nM (active)	

System: not listed separately
Assay: qHTS to identify inhibitors of the type 1 interferon - major histocompatibility complex class I in skeletal muscle: primary screen against the NCATS LOPAC collection (AID 1347405);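 further: lytic HiBiT luminescence reporting HLA-B protein level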
Details: iHSKM muscle cells, IFN-b-induced MHC-I HiBiT luminescence, 24 h; series mostly up to 45.9 µM
Method in brief: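 Cells: C25cl48 human myoblasts, HiBiT-tagged HLA-B*08:01, stimulated with IFN-beta 4.0 ng/ml. Compounds are titrated 1:4.3 over 7 points from 46 uM final and incubated 24 hrs; endogenous MHC class I is quantified by HiBiT lytic luminescence.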

SMILES	outcome
Nc1nc(N)c2nc(CNc3ccc(C(=O)NC(CCC(=O)O)C(=O)O)cc3)cnc2n1 (stereo not drawn)	inactive
CC1CC2C3CCC4=CC(=O)C=C[C@]4(C)[C@@]3(F)[C@@H](O)C[C@]2(C)[C@@]1(O)C(=O)CO (stereo partly drawn)	inactive
CNS(=O)(=O)CCc1ccc2[nH]cc(C3CCN(C)CC3)c2c1	inactive
CC(C)NCC(O)c1ccc(NS(C)(=O)=O)cc1 (stereo not drawn)	inactive

System: not listed separately
Assay: qHTS to identify inhibitors of the type 1 interferon - major histocompatibility complex class I in skeletal muscle: primary screen against the NCATS Pharmaceutical Collection (AID 1347407);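 further: luminescence of HiBiT knocked into endogenous HLA-B as interferon-induced MHC class I level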
Details: human skeletal muscle cells, IFN-b-induced MHC-I HiBiT luminescence, 24 h; series mostly up to 45.9 µM
Method in brief: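 Immortalized human myoblasts (C25cl48) with HiBiT knocked into endogenous HLA-B*08:01 were stimulated with 4.0 ng/ml IFN-beta and treated with compounds ([…] top 46 uM) for 24 hrs at 37 C. HiBiT lytic luminescence read.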

SMILES	Potency
CC(C)(C)C(=O)OCOP(=O)(COCCn1cnc2c(N)ncnc21)OCOC(=O)C(C)(C)C	inactive
CCOC(=O)c1ccc(C#Cc2ccc3c(c2)C(C)(C)CCS3)nc1	inactive
Nc1nc(N)nc(-c2cc(Cl)ccc2Cl)n1	inactive
CS(=O)(=O)c1ccc([C@@H](O)[C@@H](CO)NC(=O)C(Cl)Cl)cc1	inactive
CCC(=O)O[C@]1(C(=O)CCl)[C@@H](C)C[C@H]2[C@@H]3CCC4=CC(=O)C=C[C@]4(C)[C@@]3(F)[C@@H](O)C[C@@]21C	inactive
COc1cc([C@@H]2c3cc4c(cc3[C@H](O)[C@H]3COC(=O)[C@H]23)OCO4)cc(OC)c1OC	inactive
Oc1c(Cl)cc(Cl)c2cccnc12	inactive
O=C(NCC1CN(c2ccc(N3CCOCC3=O)cc2)C(=O)O1)c1ccc(Cl)s1 (stereo not drawn)	inactive
CC(C(=O)O)c1ccc2c(c1)CC(=O)c1ccccc1S2 (stereo not drawn)	inactive
COc1ccc(C(=O)CC(=O)c2ccc(C(C)(C)C)cc2)cc1	inactive
COc1nc(N)nc2c1ncn2[C@@H]1O[C@H](CO)[C@@H](O)[C@@H]1O	inactive
Nc1nc(=S)c2[nH]cnc2[nH]1	inactive
CNC(=O)c1cc(Oc2ccc(NC(=O)Nc3ccc(Cl)c(C(F)(F)F)c3)cc2)ccn1	inactive
